High-throughput results from PubChem.
TDP1 cell CPT – DT40-hTDP1 cell growth loss with CPT. chicken DT40 Tdp1-/-;hTDP1 cells + 20 nM CPT, ATP luminescence, 48 h. Potency, µM (highest dose often 46.2 µM), without a hit: at the top dose activity change, negative = growth inhibition, most hits filed as inhibitors. 12% of 420,000 active. AID 686979; note: potency is the fitted concentration of half-maximal effect; % is set by controls: 0 for no effect and ±100 for the full control effect; nearly all actives have a fitted effect of over 55% in size
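Cell growth measured by CellTiter-Glo luminescence after a minimum 48 h, 37 C compound exposure with 20 nM CPT in Tdp1-knockout DT40 cells stably expressing hTDP1, seeded 400/well; qHTS titration format.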
TGFb inhibitor – TGF-b pathway inhibition | Potency, µM (series often up to 46.1 µM), for the others: at the top dose activity, negative = inhibition, most hits filed as inhibitors | 1.2% of 410,000 active | AID 588855 | HepG2 CAGA-GFP TGF-b/SMAD3 reporter, GFP fluorescence, 18 h; TGF-beta stimulated, 500 pg/mL final; note: potency is the fitted concentration of half-maximal effect; % is set by controls: 0 for no effect and ±100 for the full control effect; nearly all actives have a fitted effect of over 65% in size
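Using HEPG2 CAGA-GFP reporter cells at 1000 cells/well, we pinned test compounds, stimulated with recombinant TGF-beta (500 pg/mL final) and measured total well GFP after 18 h.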
HepG2 tox – counter-screen for TGF-b inhibitors: cytotoxicity in HepG2 cells | HepG2 CAGA-GFP viability, ATP luminescence, 18 h | Potency, µM (series often up to 46.1 µM), for inactives: at the highest dose activity change, negative = cytotoxicity, usual class: cytotoxic | 0.76% of 410,000 active | AID 588856; note: potency is the fitted concentration of half-maximal effect
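CellTiter-Glo luminescence gave cytotoxicity after 18 hours at 37 degrees C. The cells were HepG2 CAGA-GFP in 1% FBS DMEM, stimulated with 500 pg/mL TGF-beta after compound addition. %Activity was normalised to no-cell wells (complete cell-killing) and DMSO (no toxicity), and curves were fitted and classified.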
S-ASM inh – human S-ASM enzyme inhibition; Potency, µM (doses to about 57.5 µM), for the others: top-dose activity change, negative = inhibition, hits mostly inhibitors; placental ASM, HMU-PC fluorogenic substrate, 60 min; 0.006% of 340,000 active; note: potency is the fitted concentration of half-maximal effect
Target sequence (P17405 47-631 limits assumed): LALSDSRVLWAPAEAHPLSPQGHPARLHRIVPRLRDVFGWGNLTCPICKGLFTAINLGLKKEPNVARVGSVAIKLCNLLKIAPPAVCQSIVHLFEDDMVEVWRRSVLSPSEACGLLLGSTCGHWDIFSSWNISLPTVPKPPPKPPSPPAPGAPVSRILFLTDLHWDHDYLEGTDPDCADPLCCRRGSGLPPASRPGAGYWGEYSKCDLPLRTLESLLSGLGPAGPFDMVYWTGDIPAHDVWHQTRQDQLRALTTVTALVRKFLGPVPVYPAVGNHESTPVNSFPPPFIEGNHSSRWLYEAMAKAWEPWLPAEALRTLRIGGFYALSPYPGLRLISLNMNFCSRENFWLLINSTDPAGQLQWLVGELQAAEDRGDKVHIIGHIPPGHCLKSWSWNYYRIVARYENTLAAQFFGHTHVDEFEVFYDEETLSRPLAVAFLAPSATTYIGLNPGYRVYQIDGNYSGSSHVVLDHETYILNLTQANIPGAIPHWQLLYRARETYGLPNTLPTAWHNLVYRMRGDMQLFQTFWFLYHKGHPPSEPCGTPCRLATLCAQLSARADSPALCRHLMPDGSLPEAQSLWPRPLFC
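qHTS format. ASM enzyme prepared from human placenta hydrolyses the fluorogenic substrate HMU-PC0 (9 uM final) over 60 min at 37 °C after a 10 min compound preincubation.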
DT40 TDP1 no CPT – qHTS for Inhibitors of human tyrosyl-DNA phosphodiesterase 1 (TDP1): qHTS in cells in absence of CPT; DT40 Tdp1-/- hTDP1 cells, no CPT, ATP luminescence, 48 h; Potency, µM (titrated, usually from 46.2 µM), for inactives: top-dose activity change, negative = growth inhibition, most hits filed as inhibitors; 15% of 420,000 active; AID 686978, 2013; note: potency is the fitted concentration of half-maximal effect; % is set by controls: 0 for no effect and ±100 for the full control effect; nearly all actives have a fitted effect of over 55% in size
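Growth of hTDP1-complemented DT40 Tdp1-knockout cells is measured by ATP luminescence after at least 48 hr compound exposure at 37 °C, with DMSO substituting for the 20 nM CPT used in the parallel screen.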
IL1B secr inh – blocks inflammasome-driven IL-1 beta release; THP-1 LPS/ATP IL-1B secretion, AlphaLISA, 16 h; hits give low values; activity change, % at 57.5 µM; 4.7% of 360,000 active; in the data active = activity change below about -50%; inconclusive = mostly about -30% to -49%; note: % is set by controls: 0 for no effect and ±100 for the full control effect
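THP-1 cells pretreated 1 hr with compounds (up to 57.5 uM final), then stimulated with LPS (250 ng/mL final) plus ATP (1.25 mM final); secreted IL-1B measured by AlphaLISA after 16 hr, decreased signal indicating inhibition.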
An asterisk follows results filed as active; i = inactive; ? = inconclusive; . = no result given; [ ] = another dose, or the depositor's remark. The list is not random: actives were taken first. Their share in the collection is about 19%. Unless noted, calls come from the whole dose curve; as a rule, active = well fitted curve in the direction sought with a large enough effect; inconclusive = small, poorly fitted or top-dose-only effect, or another doubt; inactive = no such curve, though single readings can be large; an effect the other way counts as inactive or inconclusive.

SMILES | TDP1 cell CPT | TGFb inhibitor | HepG2 tox | S-ASM inh | DT40 TDP1 no CPT | IL1B secr inh
Cc1ccc(S(=O)(=O)NCc2ccc(C(=O)NC3CCC(O)CC3)cc2)cc1C (stereo unspecified) | -10.8% | 10.9% | -17.5% | -1.1% | -8.3% | -4.2
O=[N+]([O-])c1ccc(C2=NCCO2)cc1 | -0.9% | 18.6% | -3.3% | -0.3% | 7.4% | 10.0
COc1ccc(C(=O)/C=C/c2ccc(OC)c(O)c2)c(F)c1 | ? | ? | -49.8% | 9.4% | 16.4µM* | -103.9*
CC1(C(=O)N2Cc3ccccc3C2)CCN1C(=O)Cc1ccccc1 (stereo unspecified) | ? | -2.4% | -32.3% | . | ? | 5.0
COc1ccc(CN2C(=O)C(CC(=O)NCc3ccco3)CC(C(=O)N(C)C)=C2C)cc1 (stereo unspecified) | -12.3% | 3.3% | -8.4% | . | -20.8% | 23.9
CCCCCN1C(C(=O)c2ccccc2)=C(NC(=O)c2ccc(C)cc2)c2ccccc2S1(=O)=O | 18.4µM* | ? | -19.2% | . | 16.4µM* | .
CCc1ccccc1NC(=O)c1cccc(NC(=O)/C=C/c2ccco2)c1 | 18.4µM* | 2.8% | -26.9% | -5.5% | 20.6µM* | -14.7
O=C(CCl)NCCNC(=O)c1cc(OCC(F)(F)F)ccc1OCC(F)(F)F | ? | -4.6% | -18.8% | -1.2% | ? | -60.2*
O=C(Nc1ccc(Cl)c(Cl)c1)C1C2C=CC3(O2)C1C(=O)N(CCN1CCCCC1)C3C(=O)NC1CCCCC1 (stereo unspecified) | ? | 13.9% | -15.1% | -1.1% | ? | -81.0*
O=C(CC(=O)c1ccccc1O)c1ccc(F)cc1 | 10.3µM* | -35.0% | -27.6% | -1.2% | 11.6µM* | 37.4
CCN(CC)C(=O)c1ccc2c(c1)N(Cc1c(F)cccc1Cl)C(=O)c1ccccc1S2 | ? | 15.8µM* | -5.0% | . | ? | .
Cc1ccc2[nH]c(=O)c3cc(C(=O)N(CCCOC(C)C)Cc4ccco4)sc3c2c1 | 23.1µM* | ? | -21.2% | 35.7% | 11.6µM* | 21.6
O=C(Nc1ccc(OC(F)(F)F)cc1)N1CCN(c2ccnc3cc(Cl)ccc23)CC1 | 4.61µM* | ? | -21.5% | -12.6% | 5.17µM* | ?
CCCC(=O)NC(=S)Nc1ccc(NC(=O)c2cccs2)cc1 | -6.6% | 16.6% | -16.9% | -1.9% | -17.6% | -9.9
Cc1cccc(NS(=O)(=O)c2cccc(C(=O)N3CCCCCCC3)c2)c1 | 18.4µM* | ? | -30.8% | -1.4% | 5.17µM* | -60.2*
CC(C)OC(=O)/C=C1\C[C@@H](c2ccccc2C(F)(F)F)O[C@@H](c2ccccc2C(F)(F)F)O1 | ? | . | . | . | 20.6µM* | 29.3
Cc1ccc2nc(-c3ccc(O)c(O)c3)cn2c1 | ? | -9.9% | -16.0% | -5.0% | 20.6µM* | -7.3
CCOc1cc(-c2ccc(OC(=O)c3ccc(C)cc3)c(OC)c2)cc(=O)c2c(C)oc(C)c12 | 5.8µM* | ? | -34.4% | . | 5.17µM* | .
COc1ccccc1-c1cc(NC(C)=O)c2ncc(-c3cccc(C(F)(F)F)c3)n2c1 | 23.1µM* | ? | 15.8µM* | . | 20.6µM* | -4.0
CCN(CC)C(=O)Oc1ccc(Cl)c2cccnc12 | 4.0% | -15.5% | -8.1% | -0.3% | -10.9% | -4.3
CC(O)(c1cccnc1)c1nc(-c2ccc(S(C)(=O)=O)cc2)cs1 (stereo unspecified) | -19.8% | -3.8% | -19.3% | . | -2.8% | 34.0
Cc1ccccc1NC(=O)CSc1nc(-c2ccco2)nc2cc(=O)[nH]n12 | 8.3% | -22.3% | -5.7% | . | -1.5% | .
Cc1ccc(C(NC(=O)Nc2ccccn2)C(Cl)(Cl)Cl)cc1F (stereo unspecified) | ? | -2.2% | 2.5% | 2.4%[11.5 µM] | 20.6µM* | 55.8
CCCn1c(SCC(=O)NNC(=O)c2ccc(C)cc2)nnc1C(C)C | -2.0% | -15.4% | -28.7% | -0.5% | -3.6% | 7.0
